# HIV RNase H inh-1 – blocks HIV-1 RNase H cleavage of RNA/DNA duplex. P04585. RT-RNase H RNA/DNA duplex cleavage, fluorescence. inhibition, % at 10 µM. 65,000 compounds, 1.9% hits; in the data active means inhibition above about 50%
# RmlC RmlD mix – mixture blocks RmlC and RmlD coupled enzyme activity | RmlC/RmlD coupled enzyme inhibition, 384-well mixture HTS | inhibition, % at 5.5 µM | 110,000 compounds, 0.39% hits | AID 1532; in the data active means inhibition above about 30%, passing the limit was not always enough; inconclusive means no clear call, values can overlap the other calls
# HIV RNase H inh-2 – confirmation of HIV-1 reverse transcriptase RNase H inhibitors. shares compounds with HIV RNase H inh-1. Recombinant RT RNase H, fluorescent RNA/DNA duplex cleavage. inhibition, % at 10 µM. 1,000 compounds, 39% hits; in the data active means inhibition above about 48%; inconclusive means no clear call, values can overlap the other calls
# Active calls of the source: *; ? = inconclusive; / = no result given. Many of the other results were omitted from the sample, so hits are more common in it than they were.
SMILES,HIV RNase H inh-1,RmlC RmlD mix,HIV RNase H inh-2
CCOc1ccc2[nH]c(C)cc(=O)c2c1,-5.3,4.0,/
CCn1c(-c2ccc(C(C)(C)C)cc2)n[nH]c1=S,64.5*,-0.5,9.4
Cc1ccnc(SCCn2c(N3CCN(C)CC3)nc3c2c(=O)[nH]c(=O)n3C)n1,-2.9,/,/
CC(C)Sc1nc2c(c(=O)[nH]c(=O)n2C)n1Cc1ccc(Cl)cc1,27.4,4.3,/
O=C(CCN1CCCCC1c1cccnc1)NCc1ccccc1 (configuration not stated),-5.0,-6.5,/
COC(=O)CN(c1ccccn1)S(=O)(=O)c1ccccc1,72.6*,58.9,37.1
COc1[nH]c(/N=C/c2ccccc2)c(C#N)c1C#N,53.2*,-3.9,4.8
c1coc(-c2nc3ccccc3nc2-c2ccco2)c1,67.3*,-9.6,43.6
Cc1ccc(NC(=O)c2cc(-c3ccc(C)o3)nc3ccccc23)cc1,/,-11.4,/
CN(C)Cc1c(O)ccc2oc(Cc3ccccc3)cc12,6.4,4.1,/
CCn1c(COc2ccccc2)nnc1SCC(=O)NC1CCCCC1,62.7*,6.1,25.6
COC(=O)c1ccc(NC(=O)CSc2ccccn2)cc1,/,7.2,/
O=c1oc(-c2ccco2)nc2ccccc12,-0.9,-11.1,/
CC12CC3(C)CC(C)(C1)CC(NC(=O)N1CCCC1)(C2)C3,/,-9.0,/
Cc1nc2ccccc2c(=O)n1NC(=O)COc1ccccc1,-4.5,-5.2,/
CN(C)c1ccc(NC(=O)CCCc2ccccc2)cc1,12.2,10.2,/
Cc1cc(NC(=O)CSc2nc3cc4c(cc3c(=O)n2CCc2ccccc2)OCO4)no1,78.1*,10.8,71.0*
O=C(C[n+]1ccc(C(=O)N/N=C/c2ccc(O)cc2)cc1)c1ccccc1,/,-10.9,/
O=C(O)c1nc(N2CCCCC2)ncc1Cl,/,10.4,/
CCOc1cccc(C(=O)N(Cc2ccco2)C2CCS(=O)(=O)C2)c1 (configuration not stated),-1.5,-7.5,/
c1ccc(-n2ncc3c(N4CCN(c5ccccn5)CC4)nc(N4CCCCCC4)nc32)cc1,16.2,-11.5,/
CCn1c(SCC(=O)Nc2nc(-c3ccccc3)cs2)nnc1-c1ccccc1,13.3,-5.6,/
O=C(NCC(=O)N(CCN1CCOCC1)C(C(=O)NC1CCCC1)c1cccs1)c1ccco1 (configuration not stated),-7.0,-10.3,/
CCOCCCn1c(=NC(C)=O)c(C(=O)OCC)cc2c(=O)n3ccccc3nc21,-6.5,67.1*,/
COc1ccc(-n2nc3cc(C)c(NC(=O)CC(C)C)cc3n2)cc1,65.2*,-9.3,60.9*
SMILES,HIV RNase H inh-1,RmlC RmlD mix,HIV RNase H inh-2
Cc1ccc(-n2c(N)c(C(=O)N3CCOCC3)sc2=S)cc1,94.7*,-1.9,76.2*
COc1ccc(C2=NO[C@@H]3C(=O)N(c4cccc(C)c4C)C(=O)[C@H]23)cc1OC,6.4,6.2,/
CCc1ccc(NC(=O)CSc2nc3cc(C(=O)OC)ccc3c(=O)n2Cc2ccco2)cc1,59.1*,-8.7,57.4*
CC1(O)c2ccccc2C(=O)N1Cc1ccccc1 (configuration not stated),-10.4,-16.1,/
O=C(O)CN(c1ccccn1)S(=O)(=O)c1ccccc1,/,-5.5,/
Oc1ccc(-c2nc(-c3ccc(O)c(O)c3)cs2)cc1,100.4*,-0.7,82.6*
CCC(=O)Nc1cc(=O)[nH]c2ncnn12,0.9,12.9,/
CCOC(=O)N1CC=C2C(C#N)=C(N)C(C#N)(C#N)[C@H](c3ccc(OC(C)C)c(OCC)c3)[C@H]2C1,89.2*,9.2,75.5*
O=C(O)c1ccc(CSc2nnc(SCc3ccccc3)s2)cc1,/,0.6,/
COCC(C)OC(=O)C(C#N)c1nc2ccccc2nc1N1CCN(Cc2ccccc2)CC1 (configuration not stated),-3.7,11.4,/
C1=CC2c3ccccc3NC(c3ccncc3)C2C1 (configuration not stated),2.8,-7.0,/
COc1ccc(N2C(=O)NC3CC2(C)Oc2ccc(Cl)cc23)cc1OC (configuration not stated),0.5,/,/
COc1ccc(N2CCCn3c2nc2c3c(=O)n(CCc3ccccc3)c(=O)n2C)cc1,-21.0,11.6,/
O=C(CSc1nnc(-c2cccs2)n1-c1ccccc1)NCc1ccc2c(c1)OCO2,-53.1,0.7,/
COc1ccccc1CNC(=O)c1nn(-c2ccc(C)cc2)c(=O)c2c1c1ccccc1n2C,/,-21.1,/
Cn1c(=O)n(C)c2cc([N+](=O)[O-])c(N3CCN(C(=O)c4ccccc4Cl)CC3)cc21,/,-9.3,/
CC(C)c1ccc(O)c(NC(=O)c2cccnc2)c1,/,10.1,/
CN(C)S(=O)(=O)c1ccc(S(=O)(=O)N2CCN(CCC#N)CC2)cc1,3.9,9.5,/
O=C(O)c1cnc2ccccc2n1,82.3*,7.9,17.0
CCOC(=O)c1cc(-c2ccc(C)cc2)n(CC(=O)NCc2ccco2)c1C,57.8*,-9.5,30.8
COc1ccccc1CNC(=O)c1cc2c(=O)n(C)c3ccccc3c2n1C,88.9*,/,87.6*
CCOc1cccc(-c2nnc3sc(-c4cc(OC)c(OC)c(OC)c4)nn23)c1,-3.3,/,/
Cc1c(O)c(CN2CCCC(C)C2)cc2c3c(c(=O)oc12)CCC3 (configuration not stated),2.4,/,/
CCCNC(=O)Cn1cnc2sc(C(=O)N3CCCC(C(=O)OCC)C3)c(C)c2c1=O (configuration not stated),2.5,-8.9,/
Cc1cc(C)n2c(SC/C(O)=C(\C#N)c3nc4ccccc4[nH]3)nnc2n1,83.0*,-0.5,?
SMILES,HIV RNase H inh-1,RmlC RmlD mix,HIV RNase H inh-2
COCCCn1c(-c2ccco2)nc2ccccc2c1=O,-23.9,5.3,/
COCCOc1ccc(C(F)(F)F)cc1Nc1nc2ccccc2o1,56.5*,9.1,47.3
CCOC(=O)c1cc2sccc2n1CC(=O)O,/,5.0,/
NC(=O)CN(c1ccccc1)C1SC(=O)N(Cc2ccccc2)C1=O (configuration not stated),2.1,7.4,/
CN(C)c1ccc(N=Cc2c(O)n(CCC3=CCCCC3)c(=O)[nH]c2=O)cc1,58.5*,-13.7,51.2*
O=C(CSc1nnnn1-c1ccc2c(c1)OCCO2)OC1CCCCC1,87.3*,6.5,28.3
C=CCOC(=O)C1=C(C)NC(SCC)=C(C#N)C1c1ccc(Cl)cc1 (configuration not stated),/,4.7,/
O=C(Nc1ccccc1)C1=C[C@H](c2csc3ccccc23)C[C@H](OCc2ccc(CO)cc2)O1,/,-1.9,/
C=Cc1c(C)c2cc3[nH]c(cc4nc(cc5nc(cc1[nH]2)C(C)=C5CCC(=O)O)C(CCC(=O)O)=C4C)c(C)c3C=C,/,42.9*,/
COc1cc(C2/C(=C(/O)c3ccc(OCC(C)C)cc3)C(=O)C(=O)N2CCN(C)C)ccc1O (configuration not stated),5.9,-11.5,/
Cc1cccc(Cn2c(N3CCCCC3C)nc3c2c(=O)[nH]c(=O)n3C)c1 (configuration not stated),-9.1,-6.4,/
Cc1noc(C)c1CSc1nnc2scc(-c3ccccc3)n12,63.1*,-2.3,16.2
O=C1C2C3C=CC(C3)C2C(=O)N1CNc1ccc(O)cc1 (configuration not stated),80.2*,?,15.7
Cc1ccc(C2NC(=O)c3c(sc4c3CCN(C)C4)N2)o1 (configuration not stated),-0.2,-6.3,/
CCS(=O)(=O)N1CCN(S(=O)(=O)c2ccc(F)cc2)CC1,-7.7,3.1,/
O=C(Nc1ccc2oc(-c3cccc4ccccc34)nc2c1)c1ncn[nH]1,/,-13.4,/
CCCCOc1ccccc1Cn1c(=O)oc2ccc(C)cc21,-77.4,4.7,/
Cc1ccccc1C(=O)Nc1ccc(Cl)cn1,-13.3,-13.4,/
O=C(OC1CCN(c2ncc(C(F)(F)F)cc2Cl)CC1)c1ccc(Cl)cc1,/,-11.3,/
